# Data: PubChem BioAssay AID492949 (National Center for Advancing Translational Sciences (NCATS), 2010)
# Results filed as inconclusive are left out. A call without a number means that no potency is given here. Active and inactive are the calls of the source. Calls follow the shape of the dose curve; as a rule, active = well fitted activation curve with a large enough effect; inconclusive = small, poorly fitted or top-dose-only effect; inactive = no such curve, though single readings can be large or run the other way.
# Molecular target: Relaxin receptor 1 (Homo sapiens) (UniProt Q9HBX9)
# Assay: qHTS Assay for Agonists of the Relaxin Receptor RXFP1: THP1 Hit Validation; also: nearly all actives have a fitted effect of over 60% in size
# Procedure, shortened: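 RXFP1-THP1 cells, 2000/well, + Ro 20174 (PDE4 inhib.); cpd 30 min 37C. Lysis + cAMP-d2/anti-cAMP cryptate, 30 min RT, HTRF 665/615. Norm: buffer vs 29 nM porcine relaxin; Hill EC50.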
# Potency is read from the fitted curve at half-maximal effect.
# Chain of Relaxin receptor 1 (Homo sapiens) (Q9HBX9 whole entry, looked up): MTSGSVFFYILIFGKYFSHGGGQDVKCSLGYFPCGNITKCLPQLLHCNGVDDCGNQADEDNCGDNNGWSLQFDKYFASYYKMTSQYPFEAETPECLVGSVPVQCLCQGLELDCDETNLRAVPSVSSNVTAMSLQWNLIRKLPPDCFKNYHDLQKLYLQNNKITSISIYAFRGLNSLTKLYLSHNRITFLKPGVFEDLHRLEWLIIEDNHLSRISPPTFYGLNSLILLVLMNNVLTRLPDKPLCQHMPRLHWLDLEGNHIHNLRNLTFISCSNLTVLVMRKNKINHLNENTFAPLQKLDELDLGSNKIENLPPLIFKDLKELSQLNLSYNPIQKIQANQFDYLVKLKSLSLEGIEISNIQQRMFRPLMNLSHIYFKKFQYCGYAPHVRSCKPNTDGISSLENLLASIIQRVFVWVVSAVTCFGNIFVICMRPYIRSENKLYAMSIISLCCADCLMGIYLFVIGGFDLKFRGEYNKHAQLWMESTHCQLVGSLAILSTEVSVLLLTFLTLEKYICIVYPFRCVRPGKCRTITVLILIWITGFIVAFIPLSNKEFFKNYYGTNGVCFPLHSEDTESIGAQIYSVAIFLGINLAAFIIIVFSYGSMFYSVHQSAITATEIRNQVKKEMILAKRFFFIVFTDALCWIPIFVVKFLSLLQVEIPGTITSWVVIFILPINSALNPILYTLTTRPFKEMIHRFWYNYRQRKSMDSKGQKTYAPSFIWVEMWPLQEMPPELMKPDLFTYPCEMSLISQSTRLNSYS
row,Structure (SMILES),Potency
1,CCN(c1ccccc1)S(=O)(=O)c1ccc(OC)c(NC(=O)C2CC(=O)N(Cc3ccccc3)C2)c1 (stereo not drawn),inactive
2,Cc1cc2nc3ccc(=[N+](C)C)cc-3sc2cc1N,inactive
3,O=C(Nc1ccccc1C(=O)Nc1ccc(F)cc1)c1ccco1,inactive
4,O=C(Nc1ccccc1C(=O)NCc1ccc(Cl)cc1)c1ccco1,inactive
5,Cc1ccccc1NC(=O)c1ccccc1NC(=O)c1ccco1,inactive
6,CCC(Sc1ccc2nnc(-c3cccnc3)n2n1)C(=O)OC (stereo not drawn),19.4 µM (active)
7,Cc1ccc(CN(C)C(=O)c2ccc3c(c2)NC(=O)CS3)o1,inactive
8,CN1C(=O)c2ccc(C(=O)Nc3ccc(Br)cn3)cc2C1=O,21.8 µM (active)
9,O=C(O)c1cc(-c2ccc(Br)s2)nc2ccccc12,3.08 µM (active)
10,CCN(CC)C(=O)c1cc(Cl)ccc1NC(=O)c1ccco1,inactive
11,CCCC(=O)Nc1ncnc2c1ncn2[C@@H]1O[C@@H]2OP(=O)(O)OC[C@H]2[C@H]1OC(=O)CCC,0.69 µM (active)
12,O=C(O)c1cccc(CSc2nnc(Cc3ccccc3)o2)c1,inactive
13,O=C(O)CNC(=O)c1ccccc1NC(=O)c1ccco1,inactive
14,O=C(Nc1ccccc1C(=O)N1CCNCC1)c1ccco1,inactive
15,CCC(=O)Nc1ccc(-n2nnnc2SCC(=O)NNC(=O)c2ccco2)cc1,inactive
16,Cc1ccc2[nH]c3c(=S)nc[nH]c3c2c1,6.9 µM (active)
17,O=C(O)CSc1ccnc2cc(Cl)ccc12,21.8 µM (active)
18,Cc1ccc(-c2ccc3nnc(SCC(=O)NCC4CCCO4)n3n2)cc1 (stereo not drawn),inactive
